One may read the AC50 as the concentration giving half of the maximal activity seen.

Calls of active or inactive are those of the source. How the source made its calls: active means hit-call score of the fitted dose curve at least 0.9, where 1 is the maximum; inactive means score below 0.9.

A short description of this test: CCTE_Padilla_ZF_Score.Craniofacial: CCTE's 144 Hour Post-fertilization zebrafish Assay Score for Craniofacial Malformation, Padilla Lab (AID 2284405). As to the method: CCTE_Padilla_ZF_Phenotype_Score is a whole embryo, multiplexed assay using zebrafish ova exposed for 144 hours post fertilization on a 96-well plate.CCTE_Padilla_ZF_Score.Craniofacial is one of one assay component(s) measured or calculated from the CCTE_Padilla_ZF_Phenotype_Score assay. It is designed to make measurements of zebrafish development as detected with brightfield microscopy of developing zebrafish embryos.Data from the assay component CCTE_Padilla_ZF_Score.Craniofacial was analyzed into 1 assay endpoints. This assay endpoint, CCTE_Padilla_ZF_Score.Craniofacial, was analyzed in the positive analysis fitting direction relative to DMSO as the negative control and baseline of activity. Using a type of viability reporter, gain-of-signal activity can be used to understand changes in developmentals as they relate to the whole embryo. To generalize the intended target to other relatable targets, this assay endpoint is annotated to the zebrafish development intended target family, where the subfamily is craniofacial morphogenesis.
Zebrafish husbandry: Wild type adult zebrafish (Danio rerio; undefined outbred stock obtained from Aquatic Research Organisms, Hampton, NH, 03842) were housed in an AAALAC-approved animal facility at 28C with a 14:10 h light: dark cycle (lights on at 08:30 h). Adult fish (2-3 females per male; density = 15-20 adults per tank) were kept in one of several 9-liter (L) flow-through colony tanks (Aquaneering Inc., San Diego, CA). All adults in a colony tank were placed in a 2 L (static) breeding tank (Aquatic Habitats, Apopka, FL) one hour prior to light onset. Typically, adults from two to three colony tanks were mated on the same day. Two hours after light onset the adults were returned to the colony tank. All embryos were gathered from each breeder tank, pooled, and placed in a 28C water bath for 2 h, followed by two washes with 0.06% bleach (v/v) in 10% Hanks' Balanced Salt Solution (13.7 mM NaCl 0.54 mM KCl, 25 uM Na2HPO4, 130 uM CaCl2 100 um MgSO4 and 420 um NaHCO3,), hereafter referred to as Hanks' solution, for 5 min in order to remove any residual bacteria or fungi. Immediately following washing, the embryos were examined, and healthy embryos were separated from dead or unfertilized eggs and moved into fresh Hanks'. Chemical exposures: Zebrafish embryos were exposed in 96-well plates. Between 6- and 8-hours post fertilization (hpf), healthy embryos (with chorions) were transferred, one embryo per well, into 96 well (0.5 mL) microtiter plates (Cell Culture-Treated, Flat-Bottom Microplate 96 well [Corning Costar, Kennebunk, ME; Cat 09-761-145]) filled with 200 uL of Hanks' solution. A random number generator was used to assign the order in which the rows of embryos were plated in 96 well plates each week. After plating, the embryos were dosed with 0.8 uL of the chemical dosing solution then immediately sealed with AlumaSeal II (Excel Scientific Inc, Victorville, CA) to prevent volatilization of the chemicals, and then placed in a leakproof secondary container. These containers were placed in an incubator maintained on a 14:10 h light: dark cycle at 26C for rearing. On 5 dpf, live larvae were gently moved out of the plate with test chemicals and into a new 96 well mesh plate (Millipore Corp., Bedford, MA) with just the Hanks' solution. Once within the mesh well plate, the animals were rinsed with 400 uL of fresh Hanks' three times, and then the plates were covered with a non-adhesive material (Microseal A, BioRad, Hercules, CA), plate lid added, and then plate sides wrapped in Parafilm (PM992, Bermis Company, Neenah, WI), and returned to the incubator. […]
`OCCC(F)(F)C(F)(F)C(F)(F)C(F)(F)F`: the compound was called inactive. Still for that read-out and setting: under `O=C(Cl)C(F)(F)C(F)(F)C(F)(F)C(=O)Cl` stands “inactive”; under `C[Si](C)(C)C(F)(F)C(F)(F)C(F)(F)F`, “inactive”. As to `OC(O)(C(F)C(O)(O)C(F)(F)F)C(F)(F)F`, the AC50 is 35.5 µM (active). Turning to `NCC(F)(F)C(F)(F)C(F)(F)C(F)(F)F`, the compound was called inactive. As for `FC(F)(F)COC(OCC(F)(F)F)OCC(F)(F)F`, the outcome was inactive.

For `FC(F)=C(F)C(F)(F)C(F)(F)C(F)(F)C(F)(F)C(F)(F)C(F)(F)F`, the compound was classed as inactive.

On to `FC(F)(F)C(F)(F)C(F)(F)C(F)(F)C(F)(F)C(F)(F)I`, for which the compound was classed as inactive. As for `FC(F)C(F)(F)COCC1CO1` (stereo not given), the AC50 was 118 µM (active).

For the compound `O=S(=O)(O)CCC(F)(F)C(F)(F)C(F)(F)C(F)(F)C(F)(F)C(F)(F)F`, the outcome was inactive.

The record behind these values is PubChem BioAssay (EPA / NIEHS).
